Hit rate of the full screen: of about 52,000 compounds, about 4,300 (8.3%) were called active. Only a selection was taken, and actives are over-represented in it overall. A number with no mark means an inactive call. Cut-off read from the data, not from the text of the source: active = survival mostly below about 52% (no sharp cut-off); inactive = mostly above about 56%.
Test system: DeltatarO mutant
Test: S. aureus survival, RN4220 and DeltatarO strains – OD600, teichoic acid synthesis inhibitors, primary screen (AID 463173)
Conditions: S. aureus RN4220 wild type/DeltatarO growth, OD600, 18 h, active compounds read low, screened at 18.75 µg/mL (by protocol)

With `COc1ccc2oc(=O)cc(CN3CCN(Cc4ccccc4)CC3)c2c1` as the molecule, how does the survival read?
The survival was 83%.

How did the survival turn out when `CC(C)(C)c1ccc(C(=O)NC2CCSC2=O)cc1` (centres undefined) was run?
The survival was 92%.

With `Cc1cc(C)c(S(=O)(=O)NCCc2sc3nc(-c4ccc(F)cc4)nn3c2C)c(C)c1` as the molecule, how does the survival read?
The survival was 79%.

`COc1cc(NC(=O)Cn2nc(Cc3cccnc3)c3ccccc3c2=O)cc(OC)c1OC` was tested. Which survival did it give?
Its survival is 71%.

How did the survival turn out when `Cc1cccc(N(C)C(=O)C(Cc2ccccc2)NS(=O)(=O)c2cccc3nsnc23)c1` (centres undefined) was run?
The survival was 74%.

For `CCOC(=O)c1c(Nc2ccc(C)c(C)c2)nnc(-c2ccccc2)c1-c1ccccc1`, which survival is on record?
Its survival is -5% (active).

How did the survival turn out when `CCOC(=O)c1c(NC(=O)c2cc(OCC)c(OCC)c(OCC)c2)sc2c1CCCCC2` was run?
The survival was 65%.

With `CC(C)c1ccc(NC(=O)CCNS(=O)(=O)c2cccc3nsnc23)cc1` as the molecule, how does the survival read?
The survival was 50%.

With `CC(C)c1ccc(Nc2c(-c3ccccc3O)nc3cnccn23)cc1` as the molecule, how does the survival read?
Its survival is 55%.

For `CCN(C(=O)c1cn(-c2ccc(OC)cc2)c(=O)c2ccccc12)c1cccc(Cl)c1`, which survival is on record?
Its survival is 103%.

`COc1cccc(C(=O)Nc2nc3nc(C)c(C)c(=O)n3[nH]2)c1` was tested. Which survival did it give?
Its survival is 104%.

Which survival does the source give for `COc1ccccc1NC(=O)Cn1c(=O)n(-c2ccccc2Cl)c(=O)c2sc3ccccc3c21` here?
The survival was 77%.

How did the survival turn out when `CCN(c1cc(C)cc(C)c1)S(=O)(=O)c1nnc(NC(=O)C2CCCCC2)s1` was run?
Its survival is 105%.

How did the survival turn out when `Cc1cccc(Cn2c(-c3ccccc3)nc3ccccc32)c1` was run?
The survival was -2% (active).

For `CCc1cc2c(cc3c(=O)n(CC(=O)N4CCCCC4)nc(CC)n32)s1`, which survival is on record?
Its survival is 77%.

For `N#CC1=C(N)C(C#N)(C#N)C(c2ccccc2)C2CCCC=C12` (centres undefined), which survival is on record?
The survival was 97%.

`CCN1CCN(CCCNC(=O)Cn2c(-c3cccs3)cc3ccccc32)CC1` was tested. Which survival did it give?
The survival was 78%.

Which survival does the source give for `CCCN(C(=O)c1cc2c(=O)oc3ccccc3c2s1)c1ccccc1C` here?
Its survival is 54%.

With `Cc1ccc(NC(=O)Cn2nc(-c3ccc(Cl)cc3)c3ccccc3c2=O)cc1` as the molecule, how does the survival read?
Its survival is 38% (active).

`CCOC(=O)c1cc2oc(C)cc2n1CC(=O)N(C)C1CCCCC1` was tested. Which survival did it give?
Its survival is 92%.

How did the survival turn out when `CC(NC(=O)C1CCN(c2nc3ccccc3nc2C(F)(F)F)CC1)c1ccccc1` (centres undefined) was run?
Its survival is 37% (active).

Which survival does the source give for `COc1ccc(Cn2c(CNS(=O)(=O)c3ccc(C)c(C)c3)nc3cccnc32)cc1` here?
Its survival is 17% (active).

How did the survival turn out when `O=C(CCn1c(=O)c2cccn2c2cccnc21)N1CCN(c2ccccc2)CC1` was run?
The survival was 102%.

With `COc1ccc(OC)c(NC(=O)CSC2=Nc3ccccc3C3=NC(CC(=O)NCc4ccco4)C(=O)N23)c1` (centres undefined) as the molecule, how does the survival read?
The survival was 99%.

Which survival does the source give for `O=C(O)CCN1CCCC1` here?
The survival was 78%.

With `CC(=O)N(Cc1ccccc1)Cc1cc2cc(C)ccc2n2nnnc12` as the molecule, how does the survival read?
Its survival is 77%.

For `COc1ccc(C2C=C(c3ccc(C)cc3)Nc3c(C(=O)Nc4ccccc4)cnn32)cc1` (centres undefined), which survival is on record?
The survival was 53% (active).

For `CCOc1ccccc1-c1nc(C(N)=O)c2c(n1)n(-c1ccc3c(c1)OCO3)c(=O)n2C`, which survival is on record?
The survival was 79%.

Which survival does the source give for `CC(=O)c1cccc(NS(=O)(=O)c2cccc(S(=O)(=O)c3ccc(Br)cc3)c2)c1` here?
Its survival is 55%.

With `CCOC(=O)c1cccnc1SCC(=O)Nc1ccc(C)cc1C` as the molecule, how does the survival read?
The survival was 79%.

With `CCc1cc(=O)[nH]c(SCc2nc(-c3cccc(Cl)c3)no2)n1` as the molecule, how does the survival read?
The survival was 49%.

With `CCOC(=O)c1c(NC(=O)c2cc(C)on2)sc(C)c1C` as the molecule, how does the survival read?
The survival was 47% (active).

`CCOc1ccc(CNC(=O)CSc2c3c(nc4cc(Cl)ccc24)CCCC3)cc1` was tested. Which survival did it give?
The survival was 51%.

For `COc1ccc(N2CCN(C(=O)Cn3ncc4c3-c3cc(C)ccc3OC4)CC2)cc1`, which survival is on record?
The survival was 122%.

With `COc1cccc(CNC(=O)CSc2nc(=O)[nH]c3c2CCC3)c1` as the molecule, how does the survival read?
Its survival is 80%.

Which survival does the source give for `CSc1ccc(CCNC(=O)CCCn2nc(C)c3sc4ccccc4c3c2=O)cc1` here?
Its survival is 76%.

With `O=C1CC(c2ccccc2)Cc2[nH]c(=O)c(C(=O)Nc3cccc(Cl)c3)cc21` (centres undefined) as the molecule, how does the survival read?
Its survival is 8% (active).

For `CC1Cc2cc(S(=O)(=O)CCC(=O)Nc3ccc(OC(F)(F)F)cc3)ccc2N1C(=O)C1CC1` (centres undefined), which survival is on record?
The survival was 85%.

Which survival does the source give for `COc1cccc(NC(=O)CSc2nc3c([nH]c4ccccc43)c(=O)n2-c2ccccc2)c1` here?
Its survival is 76%.

How did the survival turn out when `Cc1ccc(C(=O)N2CCC(C(N)=O)CC2)cc1NC(=O)c1nsc2ccccc12` was run?
Its survival is 87%.

For `Cc1ccc(C(c2nnnn2Cc2ccccc2)N2CCC(C)CC2)cc1` (centres undefined), which survival is on record?
The survival was 70%.

Which survival does the source give for `CCCC(O)c1nc2ccccc2n1CCCOc1ccc(Cl)cc1` (centres undefined) here?
The survival was 65%.

For `CCN1CCN(c2ncc3c(n2)CCN(Cc2ccccc2C)C3)CC1`, which survival is on record?
The survival was -1% (active).

How did the survival turn out when `CCc1ccc(NC(=O)Cn2c(=O)n(CCCC(=O)NCCc3ccc(OC)c(OC)c3)c(=O)c3ccccc32)cc1` was run?
Its survival is 77%.

For `Cc1noc(-c2ccc(NCc3ccccc3)c([N+](=O)[O-])c2)n1`, which survival is on record?
Its survival is 66%.

With `Cc1ccc(Cl)cc1NC(=O)/C(C#N)=C/c1c(C)n(Cc2ccccc2)c2ccccc12` as the molecule, how does the survival read?
The survival was 95%.

`CC1=C(C(=O)N2CCN(c3ccc(Cl)cc3)CC2)C2(CCC(C)CC2)OC1=O` (centres undefined) was tested. Which survival did it give?
The survival was 121%.

With `COc1ccccc1C(=O)N(c1ccc(C)cc1)S(=O)(=O)c1ccc(Cl)cc1` as the molecule, how does the survival read?
Its survival is 74%.

For `Cc1ccc(NC(=O)c2oc3ccc(S(=O)(=O)N4CCCCC4)cc3c2C)c(C)c1`, which survival is on record?
Its survival is 79%.

Which survival does the source give for `CCOc1cc2sc(N3CCC(C(=O)Nc4ccc(C(C)C)cc4)CC3)nc2cc1Br` here?
The survival was 75%.

How did the survival turn out when `CCC(=O)c1cc2c(cc1NC(=O)c1ccccc1F)OCCO2` was run?
The survival was 68%.

`CCc1ccc(NC(=O)Cn2c(=O)n(Cc3ccco3)c(=O)c3cccnc32)cc1` was tested. Which survival did it give?
The survival was 82%.

How did the survival turn out when `Cc1ccc(Nc2c(-c3c[nH]c4ccccc34)nc3ccccn23)cc1` was run?
Its survival is 114%.

Which survival does the source give for `CCOC(=O)C1=C(CN2CCN(c3cccc(OC)c3)CC2)NC(=O)NC1c1ccc(OC)cc1` (centres undefined) here?
Its survival is 88%.

For `Cc1oc(-c2ccccc2F)nc1CSCC(=O)NCc1ccccc1`, which survival is on record?
Its survival is 41% (active).

With `Cc1ccc(Cn2c(SCC(=O)NCc3ccccc3Cl)nc3ccsc3c2=O)cc1` as the molecule, how does the survival read?
Its survival is -5% (active).

How did the survival turn out when `Cc1ccc(C)c(NC(=O)c2cnn(-c3cccc(F)c3)c2C2CCN(C(=O)OC(C)(C)C)CC2)c1` was run?
The survival was 122%.

Which survival does the source give for `CCOC(=O)c1cnc2c(ccc3ccccc32)c1Nc1cccc(OC)c1` here?
The survival was 29% (active).

How did the survival turn out when `Cc1noc(/C=C/N(C)C)c1S(=O)(=O)N1CCCC(C(=O)Nc2cccc(F)c2)C1` (centres undefined) was run?
Its survival is 90%.

`CC(C)c1ccc(CN(Cc2ccco2)c2cnc(S(C)(=O)=O)nc2C(=O)Nc2ccc(F)cc2)cc1` was tested. Which survival did it give?
Its survival is 49%.

For `Cc1ccc(N2C(=O)C3CN4CCCN4C3C2=O)cc1` (centres undefined), which survival is on record?
Its survival is 78%.

Which survival does the source give for `O=C(NCC(c1cccnc1)N1CCc2ccccc2C1)C(=O)Nc1ccc(F)cc1F` (centres undefined) here?
Its survival is 107%.

Which survival does the source give for `Cc1c(NC(=O)c2cc([N+](=O)[O-])ccc2N2CCOCC2)cccc1-c1nc2ccccc2o1` here?
Its survival is 50%.

How did the survival turn out when `CCOc1ccc(NC(=O)C2CCCN(S(=O)(=O)c3ccc(Br)s3)C2)cc1` (centres undefined) was run?
Its survival is 101%.

`CCn1cc(S(=O)(=O)c2cccc(C)c2)c(=O)c2cc(F)c(N3CCN(c4ccccc4)CC3)cc21` was tested. Which survival did it give?
Its survival is 84%.

With `CCCn1c(SCc2nc(-c3ccc(OC)cc3OC)no2)nnc1-c1ccc(Cl)cc1` as the molecule, how does the survival read?
Its survival is 53%.

With `COc1ccc(-c2noc(CNC(=O)c3ccc(OC)cc3OC)n2)cc1` as the molecule, how does the survival read?
Its survival is 62% (active).

For `COc1ccc(-c2ccc3c(N)c(C(=O)NCc4ccc(C)cc4)sc3n2)cc1`, which survival is on record?
The survival was 69%.

For `COc1cc(NC(=O)CCCN2C(=O)CCn3nc(-c4cn(C)c5ccccc45)cc32)cc(OC)c1`, which survival is on record?
Its survival is 126%.

`COCCNC(=O)c1cc(-c2cccc(Cl)c2)on1` was tested. Which survival did it give?
The survival was 134%.

With `Cc1c(-c2ccccc2)n(-c2ccccc2O)c2nc3c(c(=O)n(C)c(=O)n3C)n12` as the molecule, how does the survival read?
Its survival is 94%.

`Cc1ccc(CCNC(=O)CSCc2nc(-c3ccc(C)cc3)oc2C)cc1` was tested. Which survival did it give?
The survival was 26% (active).

`Cc1ccccc1CN1C(=O)c2ccccc2Sc2ccc(C(=O)NCc3cccs3)cc21` was tested. Which survival did it give?
Its survival is 93%.

Which survival does the source give for `CCOc1ccc(NC(=O)NCCN2CCN(c3cccc(C)c3C)CC2)cc1` here?
Its survival is 60%.

With `CCOC(=O)c1cc2c(=O)n3ccccc3nc2n(CC(C)C)c1=NC(=O)C(C)(C)Oc1ccc(Cl)cc1` as the molecule, how does the survival read?
Its survival is 31% (active).

For `COc1ccc(CCCc2n[nH]c(=S)o2)c(C)c1`, which survival is on record?
Its survival is 94%.

With `O=C(CCNS(=O)(=O)c1cccc2nsnc12)Nc1ccc(F)cc1` as the molecule, how does the survival read?
The survival was 56%.

`COc1ccccc1N1CCN(C(=O)CSc2n[nH]c(-c3ccccc3)n2)CC1` was tested. Which survival did it give?
The survival was 88%.

How did the survival turn out when `CCCCOc1ccc(C(=O)OCC2CCCN3CCCCC23)cc1OC` (centres undefined) was run?
The survival was 107%.

`O=C(Cc1ccccc1)N(Cc1cccnc1)c1nc2ccc(F)cc2s1` was tested. Which survival did it give?
Its survival is 86%.

For `COc1ccc(NC(=O)[C@@H](c2ccccc2)N2Cc3ccccc3C2=O)cc1OC`, which survival is on record?
Its survival is 62%.

For `CCOc1ccc(NC(=O)CC2C(=O)N(c3ccc(OC)cc3)C(=O)N2C2CCCCC2)cc1` (centres undefined), which survival is on record?
Its survival is 110%.

With `CCOc1ccc2nc(NC(=O)c3ccccc3)sc2c1` as the molecule, how does the survival read?
The survival was 41% (active).

How did the survival turn out when `Cn1c(=O)c2c(c3ccccc31)OC(=O)CC2c1cccc(F)c1` (centres undefined) was run?
Its survival is 59%.

With `Cc1ccc2c(=O)cc(C(=O)Nc3sc4c(c3C(=O)NCC3CCCO3)CCCC4)oc2c1C` (centres undefined) as the molecule, how does the survival read?
The survival was 85%.

How did the survival turn out when `Fc1ccccc1OCc1nc(-c2ccc(-n3cccc3)cc2)no1` was run?
Its survival is 75%.

Which survival does the source give for `Cc1cc2oc(C(=O)Nc3c(C(=O)Nc4ccccc4)oc4ccccc34)cc(=O)c2cc1C` here?
The survival was 106%.

For `CC(C)(C)OC(=O)N/N=C/c1cccc(O)c1`, which survival is on record?
Its survival is 79%.

How did the survival turn out when `N#Cc1ccc(-c2cccs2)nc1SCc1c(F)cccc1Cl` was run?
Its survival is 36% (active).
